Data: PubChem BioAssay (NCI)
The panel holds about 79,000 compounds, 15% with a hit somewhere; the sample as a whole holds those more often. Calls of active or inactive are those of the source. Rule as the data show it: active = growth inhibition above about 70%; inactive = the rest.

Experiment: NCI Yeast Anticancer Drug Screen. Data for the wt2 strain (AID 169);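 also: 0% = growth of vehicle-treated yeast cultures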
Settings: S. cerevisiae wt2 strain growth inhibition; at 3.7 µM; active compounds read high
How it was run: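 Treated yeast vs. vehicle-treated yeast: growth inhibition determined.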

| Structure (SMILES) | growth inhibition |
| --- | --- |
| CC(CN(C)C)C(=O)/C=C/c1ccc(Cl)c(Cl)c1 (configuration not stated) | 6% (inactive) |
| CCCCCCNCCCNc1c2cc(OC)ccc2nc2cccc([N+](=O)[O-])c12 | 0% (inactive) |
| NC(=S)N1N=C2c3ccccc3CC[C@H]2[C@@H]1c1ccc(Cl)cc1 | 14% (inactive) |
| C/C(=N/NC(=S)Nc1ccccc1C)c1ccccn1 | -6% (inactive) |
| O=C1/C(=C/c2ccc(Cl)c(Cl)c2)CNC/C1=C\c1ccc(Cl)c(Cl)c1 | 0% (inactive) |
| CC(C)OP(=O)(OC(C)C)C(=NCCO)NNc1ccc([N+](=O)[O-])cc1 | -3% (inactive) |
| N#CCC(=O)N/N=C(\c1ccccc1)C(c1ccccc1)C1(O)C(=O)Nc2c(Cl)ccc(Cl)c21 (configuration not stated) | 8% (inactive) |
| CC(C)(CN1CCCCC1)C(=O)CC(SCCS(=O)(=O)O)c1ccccc1 (configuration not stated) | 2% (inactive) |
| COC1=CCC23C(=O)C=CC(=O)C2(C1)C(=O)c1ccccc1C3=O (configuration not stated) | -5% (inactive) |
| CCCCN(CCCC)c1ccc(N=Nc2ccc(S(=O)(=O)O)cc2)cc1 | 39% (inactive) |
| c1ccc2nc3c(nc2c1)sc1ccccc13 | 1% (inactive) |
| O=C1c2ccccc2-c2ccc(N=Cc3ccccc3)cc21 | 6% (inactive) |
| CNC(=S)N/N=C(/C)CCC/C(C)=N/NC(=S)NC | 58% (inactive) |
| Nc1ccc(/C=C/c2ccc3cccnc3c2)cc1 | 8% (inactive) |
| CCOC(=O)Nc1ccc(C)c(NC(=O)OCC)c1 | 8% (inactive) |
| CCN(CC)CCNc1ccc2nc(C)n3c4ccc(OC)cc4c(=O)c1c23 | -25% (inactive) |
| C[N+](C)([O-])CCCNc1c2ccccc2nc2cccc([N+](=O)[O-])c12 | 20% (inactive) |
